31 molecules from article PMC9911399, “Two distinct binding modes provide the RNA-binding protein RbFox with extraordinary sequence specificity” can be followed below.

Where a chain is given by its changes, count along the chain named. Whole data set: some 16,000 sequences, median “ka relative to ugcaugu” near 0.0091, cut for the highest 2% near 0.032. For the sample, the highest values were picked, then their nearest neighbours and some sequences at random.

To fix the notation:
B1: UAACAUU (DNA:RNA)
RNA: GGGAGACCGGAAUUCAGAUUGUCCUAACAUUUUAAAUCCCGUCGUAGCCACCA
DNA 1: CAATCTGAATTCCGGTCTCCC
DNA 2: TGGTGGCTACGACGGGATT
B2: UACAGUC (DNA:RNA)
RNA: B1 RNA with A27C, C28A, A29G, U31C
DNA 1: CAATCTGAATTCCGGTCTCCC
DNA 2: TGGTGGCTACGACGGGATT
B3: AGCAGAA (DNA:RNA)
RNA: GGGAGACCGGAAUUCAGAUUGUCCAGCAGAAUUAAAUCCCGUCGUAGCCACCA
DNA 1: CAATCTGAATTCCGGTCTCCC
DNA 2: TGGTGGCTACGACGGGATT
B4: GUCAUGA (DNA:RNA)
RNA: B3 RNA with A25G, G26U, G29U, A30G
DNA 1: CAATCTGAATTCCGGTCTCCC
DNA 2: TGGTGGCTACGACGGGATT
B5: GCAUUCA (DNA:RNA)
RNA: B3 RNA with A25G, G26C, C27A, A28U, G29U, A30C
DNA 1: CAATCTGAATTCCGGTCTCCC
DNA 2: TGGTGGCTACGACGGGATT
B6: GCAUGAC (DNA:RNA)
RNA: B3 RNA with A25G, G26C, C27A, A28U, A31C
DNA 1: CAATCTGAATTCCGGTCTCCC
DNA 2: TGGTGGCTACGACGGGATT
B7: GCAUGAU (DNA:RNA)
RNA: B3 RNA with A25G, G26C, C27A, A28U, A31U
DNA 1: CAATCTGAATTCCGGTCTCCC
DNA 2: TGGTGGCTACGACGGGATT
B8: GGCAUAA (DNA:RNA)
RNA: B3 RNA with A25G, G29U
DNA 1: CAATCTGAATTCCGGTCTCCC
DNA 2: TGGTGGCTACGACGGGATT
B9: GGCAUGA (DNA:RNA)
RNA: B3 RNA with A25G, G29U, A30G
DNA 1: CAATCTGAATTCCGGTCTCCC
DNA 2: TGGTGGCTACGACGGGATT
B10: GCAUAAU (DNA:RNA)
RNA: B1 RNA with U25G, A26C, C28U, U30A
DNA 1: CAATCTGAATTCCGGTCTCCC
DNA 2: TGGTGGCTACGACGGGATT
B11: GGAUGGA (DNA:RNA)
RNA: B3 RNA with A25G, C27A, A28U, A30G
DNA 1: CAATCTGAATTCCGGTCTCCC
DNA 2: TGGTGGCTACGACGGGATT
B12: GUAUGAC (DNA:RNA)
RNA: B3 RNA with A25G, G26U, C27A, A28U, A31C
DNA 1: CAATCTGAATTCCGGTCTCCC
DNA 2: TGGTGGCTACGACGGGATT
B13: GGAUGAC (DNA:RNA)
RNA: B3 RNA with A25G, C27A, A28U, A31C
DNA 1: CAATCTGAATTCCGGTCTCCC
DNA 2: TGGTGGCTACGACGGGATT
B14: GCAUUUU (DNA:RNA)
RNA: B1 RNA with U25G, A26C, C28U, A29U
DNA 1: CAATCTGAATTCCGGTCTCCC
DNA 2: TGGTGGCTACGACGGGATT
B15: GCAUGGA (DNA:RNA)
RNA: B3 RNA with A25G, G26C, C27A, A28U, A30G
DNA 1: CAATCTGAATTCCGGTCTCCC
DNA 2: TGGTGGCTACGACGGGATT
B16: CCUUGGG (DNA:RNA)
RNA: B3 RNA with A25C, G26C, C27U, A28U, A30G, A31G
DNA 1: CAATCTGAATTCCGGTCTCCC
DNA 2: TGGTGGCTACGACGGGATT
B17: CGCCUAC (DNA:RNA)
RNA: B3 RNA with A25C, A28C, G29U, A31C
DNA 1: CAATCTGAATTCCGGTCTCCC
DNA 2: TGGTGGCTACGACGGGATT
B18: AUGAUGU (DNA:RNA)
RNA: B3 RNA with G26U, C27G, G29U, A30G, A31U
DNA 1: CAATCTGAATTCCGGTCTCCC
DNA 2: TGGTGGCTACGACGGGATT
B19: GCAUAUA (DNA:RNA)
RNA: B1 RNA with U25G, A26C, C28U, U31A
DNA 1: CAATCTGAATTCCGGTCTCCC
DNA 2: TGGTGGCTACGACGGGATT
B20: GCAUAGA (DNA:RNA)
RNA: B1 RNA with U25G, A26C, C28U, U30G, U31A
DNA 1: CAATCTGAATTCCGGTCTCCC
DNA 2: TGGTGGCTACGACGGGATT
B21: GCAUGAA (DNA:RNA)
RNA: B3 RNA with A25G, G26C, C27A, A28U
DNA 1: CAATCTGAATTCCGGTCTCCC
DNA 2: TGGTGGCTACGACGGGATT
B22: GCCAUGA (DNA:RNA)
RNA: B3 RNA with A25G, G26C, G29U, A30G
DNA 1: CAATCTGAATTCCGGTCTCCC
DNA 2: TGGTGGCTACGACGGGATT
B23: GCAUGAG (DNA:RNA)
RNA: B3 RNA with A25G, G26C, C27A, A28U, A31G
DNA 1: CAATCTGAATTCCGGTCTCCC
DNA 2: TGGTGGCTACGACGGGATT
B24: GUAUGUA (DNA:RNA)
RNA: B3 RNA with A25G, G26U, C27A, A28U, A30U
DNA 1: CAATCTGAATTCCGGTCTCCC
DNA 2: TGGTGGCTACGACGGGATT
B25: GCAUAAA (DNA:RNA)
RNA: B3 RNA with A25G, G26C, C27A, A28U, G29A
DNA 1: CAATCTGAATTCCGGTCTCCC
DNA 2: TGGTGGCTACGACGGGATT
B26: GGAUGAG (DNA:RNA)
RNA: B3 RNA with A25G, C27A, A28U, A31G
DNA 1: CAATCTGAATTCCGGTCTCCC
DNA 2: TGGTGGCTACGACGGGATT
B27: GCAUGUA (DNA:RNA)
RNA: B3 RNA with A25G, G26C, C27A, A28U, A30U
DNA 1: CAATCTGAATTCCGGTCTCCC
DNA 2: TGGTGGCTACGACGGGATT
B28: CGCAUGA (DNA:RNA)
RNA: B3 RNA with A25C, G29U, A30G
DNA 1: CAATCTGAATTCCGGTCTCCC
DNA 2: TGGTGGCTACGACGGGATT
B29: GUAUGAG (DNA:RNA)
RNA: B3 RNA with A25G, G26U, C27A, A28U, A31G
DNA 1: CAATCTGAATTCCGGTCTCCC
DNA 2: TGGTGGCTACGACGGGATT
B30: GCAUUGA (DNA:RNA)
RNA: B3 RNA with A25G, G26C, C27A, A28U, G29U, A30G
DNA 1: CAATCTGAATTCCGGTCTCCC
DNA 2: TGGTGGCTACGACGGGATT
B31: AAUAAUA (DNA:RNA)
RNA: B3 RNA with G26A, C27U, G29A, A30U
DNA 1: CAATCTGAATTCCGGTCTCCC
DNA 2: TGGTGGCTACGACGGGATT

In the assay the target is T1, RBFOX1 RRM (Homo sapiens, UniProt Q9NWB1 109-208).
T1 sequence: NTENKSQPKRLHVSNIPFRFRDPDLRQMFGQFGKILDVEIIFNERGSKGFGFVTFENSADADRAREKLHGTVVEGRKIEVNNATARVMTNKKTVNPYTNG
Kind of assay: EMSA; HiTS-Eq, 1 nM pool, 10 min; buffer printed only for the single-RNA assays: 10 mM Tris pH 7.5, 150 mM NaCl, 3.4 mM EDTA, 0.001% NP-40, 30 C. As to conditions: tags: His6 N-terminal (pET28a); label: 5' 32P. Summed up:
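These values rest on relative association constants, computed from read-count changes of each RNA species versus the control reaction and normalised to the cognate motif. Reads came from free RNA recovered by 8% native PAGE after purified RbFox RRM (wild type or mutant) at increasing concentrations was equilibrated for 10 min in 50 µL with 1 nM of a 5′-radiolabelled pool with 7 randomized nucleotides and DNA-annealed flanks.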
Take B1: the binding signal is 0.00574 KA relative to UGCAUGU.
On to B2, for which the binding signal was 0.00675 KA relative to UGCAUGU.
Turning to B3, the binding signal is 0.00732 KA relative to UGCAUGU.
The figure for B4 is 0.0126 KA relative to UGCAUGU; for B5 it is 0.00789 KA relative to UGCAUGU.
As to B6, the binding signal is 0.599 KA relative to UGCAUGU.
The figure for B7 is 0.626 KA relative to UGCAUGU; for B8 it is 0.00272 KA relative to UGCAUGU.
B9: the binding signal was 0.156 KA relative to UGCAUGU.
As to B10, the binding signal was 0.00163 KA relative to UGCAUGU.
Then B11, with 0.0107 KA relative to UGCAUGU.
The figure for B12 is 0.0127 KA relative to UGCAUGU.
The figure for B13 is 0.015 KA relative to UGCAUGU; for B14 it is 0.0088 KA relative to UGCAUGU; for B15 it is 0.0333 KA relative to UGCAUGU.
For the molecule B16, the binding signal is 0.00389 KA relative to UGCAUGU.
On to B17, for which the binding signal was 0.00556 KA relative to UGCAUGU.
For the molecule B18, the binding signal is 0.0132 KA relative to UGCAUGU.
With B19, the binding signal was 0.0014 KA relative to UGCAUGU.
As to B20, the binding signal is 0.0137 KA relative to UGCAUGU.
The figure for B21 is 0.594 KA relative to UGCAUGU.
Turning to B22, the binding signal is 0.0124 KA relative to UGCAUGU.
Then B23, with 0.684 KA relative to UGCAUGU; and B24, with 0.0125 KA relative to UGCAUGU; and B25, with 0.00438 KA relative to UGCAUGU.
Regarding B26, the binding signal is 0.0205 KA relative to UGCAUGU.
The figure for B27 is 0.473 KA relative to UGCAUGU; for B28 it is 0.67 KA relative to UGCAUGU.
As to B29, the binding signal was 0.0141 KA relative to UGCAUGU.
Take B30: the binding signal is 0.0124 KA relative to UGCAUGU.
As to B31, the binding signal is 0.000771 KA relative to UGCAUGU.
